Measured values reported in PubChem BioAssay AID2241 (Broad Institute, 2010).
Out of some 21,000 compounds screened, about 110 (0.52%) were called active. This is one part of a sample in which actives are shown more often than they occur. Values without a mark were called inactive.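 The calls were made as follows: active = most replicate scores above 10, or exactly half above 10 with mean activity above 10; inconclusive = mean activity below 10 while half the replicates exceed 10; inactive = most replicate scores below 10.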

Assay: inducers of caspase activity in MEF A1-2A-BIM cells, primary screen, A1 inhibitor project, cell-based, CaspaseGlo luminescence (AID 2241);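 also: effector caspase 3 and 7 activity cleaving a DEVD luciferin substrate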
Settings: caspase-Glo luminescence, 3 h, stronger effect = higher value, percent of clofoctol signal, DMSO as zero, concentration not given here

| SMILES | caspase activation |
| --- | --- |
| CC1=C(Cc2ccc(OC(=O)c3ccccc3)cc2)C(=O)C(C(C)C)CC1 (centres undefined) | 0.579% |
| S=C(Nc1cccc(Cl)c1)NC1CCSc2ccc(Cl)cc21 (centres undefined) | 1.82% |
| CC(=O)N1[C@@H](c2ccc(C)cc2)SC(C)(C)[C@@H]1C(=O)O | -0.0443% |
| CCN1C(=O)c2ccccc2Sc2ccc(NC(=O)N3CCc4ccccc43)cc21 | -0.754% |
| COc1ccc(OC(=O)c2csc(Cc3c(Cl)cccc3Cl)n2)cc1 | 1.94% |
| C[C@@H]1CN([C@@H](C)CO)C(=O)c2cc(NC(=O)Cc3ccccc3)ccc2O[C@@H]1CN(C)S(=O)(=O)c1ccccc1 | 0.193% |
| NC(=O)c1nnc2cc(-c3ccccc3)nn2c1N | -5.53% |
| CN(c1ncnc2c1cnn2-c1ccc(Cl)cc1)C1CCCCC1 | -2.01% |
| Cc1ccc(-n2c(C)cc(C=C3C(=O)c4ccccc4C3=O)c2C)cc1 | -6.47% |
| O=c1c2ccccc2nc(SCc2cccc(F)c2)n1C1CC1 | -0.676% |
| C[C@H](CO)N1C[C@H](C)[C@@H](CN(C)Cc2ccccc2)Oc2ccc(NC(=O)Nc3ccc4c(c3)OCO4)cc2C1=O | 0.17% |
| Cc1noc(C)c1NC(=O)Nc1ccc2c(c1)C(=O)N([C@@H](C)CO)C[C@@H](C)[C@H](CN(C)Cc1ccc(C(F)(F)F)cc1)O2 | -0.666% |
| C/C=C1\CC(C)(CC)C(C#N)(C#N)C(N)=C1C#N (centres undefined) | -1.08% |
| C[C@@H]1CN([C@H](C)CO)C(=O)c2cc(NS(=O)(=O)c3ccc(F)cc3)ccc2O[C@H]1CN(C)Cc1ccncc1 | 0.648% |
| O=c1c2c3c(sc2[nH]c(=S)n1Cc1ccccc1)CCCCC3 | -0.256% |
| C[C@H]1O[C@@H](O[C@H]2[C@@H](O)C[C@H](O[C@H]3[C@@H](O)C[C@H](O[C@H]4CC[C@]5(C)C6C[C@@H](O)[C@]7(C)[C@@H](C8=CC(=O)OC8)CC[C@]7(O)C6CC[C@@H]5C4)O[C@@H]3C)O[C@@H]2C)C[C@H](O)[C@@H]1O (some centres undefined) | 0.786% |
| C[C@@H]1CN([C@H](C)CO)C(=O)c2cc(NS(=O)(=O)c3ccc(F)cc3)ccc2O[C@@H]1CN(C)C(=O)Nc1cccc2ccccc12 | -0.274% |
| C[C@@H]1CN([C@H](C)CO)C(=O)c2cc(NC(=O)Cc3ccccc3)ccc2O[C@H]1CN(C)S(=O)(=O)c1cn(C)cn1 | 0.269% |
| C=CCn1c(SC)nnc1-c1ccc(OC)c(OC)c1 | 0.905% |
| CCN(CC)C(=S)SCc1nc(N)nc(Nc2ccccc2)n1 | 0.133% |
| CC(=O)N1N=C(c2ccccc2)OC1c1cccnc1 (centres undefined) | -0.213% |
| CCSc1ccc2nnc(CCNC(=O)c3ccccc3)n2n1 | 0.0984% |
| CCOC(=O)c1cn(CC)c2cc(F)c(F)cc2c1=O | 0.158% |
| CCOc1ccc2c(c1)sc(=NC(=O)c1cc3ccccc3cc1OC)n2C | 1.85% |
| COc1ccc(N/C(N)=N/c2nc(CSc3nc4ccccc4s3)cc(=O)[nH]2)cc1 | -0.646% |
| CCOC(=O)c1cc(=O)c2ccc(OCc3ccccc3)cc2o1 | -1.74% |
| C[C@@H]1CN([C@@H](C)CO)C(=O)c2cc(NC(=O)Nc3ccc(F)cc3)ccc2O[C@H]1CN(C)CC1CCCCC1 | 0.271% |

| SMILES | caspase activation |
| --- | --- |
| CCc1nnc(NC(=O)c2cc(S(=O)(=O)N3CCc4ccccc43)cn2C)s1 | 1.26% |
| COc1cc(C2c3c(cc(OC)c(O)c3OC)CC(CO[C@@H]3O[C@H](CO)[C@@H](O)[C@H](O)[C@H]3O)C2CO)cc(OC)c1O (some centres undefined) | -0.412% |
| O=c1c2ccccc2nc(SCc2ccc(F)cc2)n1-c1ccccc1 | -0.926% |
| Cc1ccc(Nc2nc(C)cc(C)c2C(N)=O)cc1 | 0.407% |
| Oc1c(Cl)cc(Cl)cc1C1Nc2cc(C(F)(F)F)ccc2-n2cccc21 (centres undefined) | -0.566% |
| O=C(c1ccccc1)C(CC(=O)N1CCOCC1)c1ccccc1 (centres undefined) | 0.00844% |
| C=CCn1c2ccccc2c2nnc(SCCCC(=O)c3ccc(F)cc3)nc21 | -0.988% |
| Nc1c(C(=O)N2CCCCC2)sc2nc3c(cc12)CCC3 | -1.2% |
| O=C(Nc1ccc(Cl)cc1)Nc1ccc(N2CCN(c3ncccc3C(F)(F)F)CC2)nc1 | -0.335% |
| O=C(NCc1ccc2c(c1)OCO2)C12CC3CC(CC(C3)C1)C2 | 0.545% |
| CNC(=O)CSc1nc2ccccc2[nH]1 | 0.45% |
| O=C1CC(c2ccccc2)C(=O)N1c1ccc(F)cc1 (centres undefined) | 0.129% |
| COc1nnc(-c2ccc(C)c(S(=O)(=O)N(C)C)c2)c2ccccc12 | 0.109% |
| O=C(COC(=O)c1cc2ccccc2oc1=O)c1ccccc1 | -0.224% |
| O=C(NCc1ccc2c(c1)OCO2)c1ccc(Cl)cc1 | -0.323% |
| Cc1ccc(NC2=CC(=O)NC2)cc1 | 1.28% |
| C=C1C(=O)O[C@@H]2[C@H]3C(CO)=CC(=O)C3=C(C)C[C@H](OC(=O)Cc3ccc(O)cc3)[C@@H]12 | -0.373% |
| CC1CCC(NC(=O)Cn2ncn3c(cc4sccc43)c2=O)CC1 (centres undefined) | -0.216% |
| CCOC(=O)C1CCC(CN(Cc2ccccc2)S(=O)(=O)c2ccc(F)c(C)c2)CC1 (centres undefined) | 0.544% |
| O=C(Sc1ccc(Oc2ccc(SC(=O)c3ccco3)cc2)cc1)c1ccco1 | 1.99% |
| COc1ccc(CN(C)C[C@@H]2Oc3ccc(NC(=O)NC(C)C)cc3C(=O)N([C@@H](C)CO)C[C@H]2C)cc1 | -0.804% |
| O=C(Cc1ccccc1)N1CCCc2ccccc21 | 1.12% |
| Cc1ccc(NC(N)=O)cc1 | -0.167% |
| Cc1ccc(-c2nn(C(C)(C)C)c3ncnc(N)c23)cc1 | 11.3% (active) |
| Cc1ccc2c(c1)N(CCCC(=O)N1CCCCC1)C(=O)CO2 | -0.335% |
| C[C@@H]1CN([C@H](C)CO)C(=O)c2cc(N(C)C)ccc2O[C@@H]1CN(C)S(C)(=O)=O | 1.19% |
| O=C(CNC(=S)N(Cc1ccccc1)Cc1ccccc1F)N1CCCC1 | 0.68% |

| SMILES | caspase activation |
| --- | --- |
| COc1ccc(-c2nn(C)c3ccccc23)cc1 | -6.81% |
| CCCOc1ccc(Oc2nc(N(C)C)nc(N(C)C)n2)nn1 | 0.458% |
| CC(C)NC(=O)N(C)C[C@H]1Oc2ccc(N(C)C)cc2C(=O)N([C@@H](C)CO)C[C@H]1C | 0.193% |
| CCC(=O)c1ccc(OC(=O)C2c3ccccc3Oc3ccccc32)cc1 | -0.0959% |
| Cc1nc(C2COc3ccccc3O2)ncc1S(=O)(=O)c1ccc(Cl)cc1 (centres undefined) | -0.851% |
| OC(c1nc2ccccc2[nH]1)C(O)C(O)C(O)c1nc2ccccc2[nH]1 (centres undefined) | 0.0552% |
| CCC(CC)NC(=O)C1c2ccccc2Oc2ccccc21 | 0.418% |
| COc1ccc(S(=O)(=O)Nc2ccc3c(c2)C(=O)N([C@@H](C)CO)C[C@H](C)[C@H](CN(C)Cc2ccc(C(=O)O)cc2)O3)cc1 | 0.618% |
| Cc1ccc(-c2nc(Nc3ccccc3F)sc2C)cc1 | -0.917% |
| Cc1ccccc1N(C)S(=O)(=O)c1ccc2[nH]cc(C(=O)NCCC(C)C)c(=O)c2c1 | 0.114% |
| CCn1c(=O)c2c(n3c(SCC(N)=O)nnc13)-c1ccccc1CC21CCCCC1 | 1.18% |
| Cc1ccccc1N=C(N)N=C(N)N | 0.116% |
| Cc1noc(C)c1NC(=O)N(C)C[C@H]1Oc2ccc(NS(=O)(=O)c3ccc(F)cc3)cc2C(=O)N([C@@H](C)CO)C[C@H]1C | 0.124% |
| COc1cccc(NC(=O)c2cc3c(s2)-c2c(C)cccc2OC3)c1 | -5.23% |
| COC(=O)C1=C(C)Nc2c(c(=O)n(C)c(=O)n2C)C1c1cccc(OCc2ccccc2)c1 (centres undefined) | 0.0517% |
| c1ccc(CSc2ccc(-c3ccncc3)nn2)cc1 | 0.0365% |
| Cc1ccc(S(=O)(=O)N(CC(=O)Nc2cccnc2)c2cc(C)cc(C)c2)cc1 | 0.203% |
| C[C@H]1CN([C@@H](C)CO)C(=O)c2cc(NS(=O)(=O)c3ccc(F)cc3)ccc2O[C@H]1CN(C)CC1CC1 | 1.58% |
| CC1(C)CC(=O)C=C(Nc2ccccc2)C1 | 0.527% |
| Cc1ccc(O)c(C(C)(C)C)c1 | -0.605% |
| O=c1oc2ccccc2cc1-c1ccc(Cl)cc1 | -4.58% |
| O=C(COc1ccccc1)NCCc1nc2ccccc2n1Cc1ccccc1 | 0.301% |
| Cc1ccc(C23CC4CC(CC(CN)(C4)C2)C3)cc1C | 4.34% |
| O=C(Nc1ccc(S(=O)(=O)Nc2nccs2)cc1)N1c2ccccc2Sc2ccccc21 | 0.0197% |
| O=C(CC(=O)c1ccccc1O)c1ccccc1 | -2.59% |
